# Reference: PMC7862700, “An all-to-all approach to the identification of sequence-specific readers for epigenetic DNA modifications on cytosine”
# Legend:
# Assay in all cases: DAPPL (digital affinity profiling via proximity ligation, sequencing); 10 mM Tris-HCl pH 7.5, 50 mM NaCl, 1 mM DTT, 4% glycerol, room temperature, 30 min; GST-TFs on glutathione beads, 16-mer random dsDNA library, 0.1% formaldehyde crosslink after washing; high values mean tight binding
# FEV = molecular target: T1, FEV (Homo sapiens, UniProt Q99581 1-238); details: protein: recombinant; tags: N-terminal GST; dsDNA, one strand shown
# T1 sequence: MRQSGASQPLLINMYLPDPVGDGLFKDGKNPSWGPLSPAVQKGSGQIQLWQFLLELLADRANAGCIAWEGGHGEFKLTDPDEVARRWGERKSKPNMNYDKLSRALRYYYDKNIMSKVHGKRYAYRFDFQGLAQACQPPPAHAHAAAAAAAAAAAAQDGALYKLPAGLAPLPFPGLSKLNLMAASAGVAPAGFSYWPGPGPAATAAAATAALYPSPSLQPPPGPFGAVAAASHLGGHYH
# Procedure, shortened: (§1)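 Binding signal is each hexamer's read frequency for a factor divided by its frequency in the tag-only sample. The factors were GST-fused human transcription factors from yeast, captured on glutathione beads, DNA-barcoded and pooled with that sample. Pools were incubated with 200 nmole of a random double-stranded 16-mer DNA library in Tris/NaCl/DTT/glycerol buffer at room temperature for 30 min, then washed, crosslinked with 0.1% formaldehyde, proximity-ligated with BsaI/T4 ligase (1 h, 37 °C), PCR-amplified and sequenced on an Illumina NextSeq500.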
# ETV5 = ETV5 (Homo sapiens, UniProt P41161 1-510); details: protein: recombinant; tags: N-terminal GST; dsDNA, one strand shown
# Procedure, shortened: as §1
# HSF1 = HSF1 (Homo sapiens, UniProt Q00613 1-529); details: protein: recombinant; tags: N-terminal GST; chain copies: 3; dsDNA, one strand shown
# Procedure, shortened: as §1
# SPIC = molecular target: T2, SPIC (Homo sapiens, UniProt Q8N5J4 1-248); details: protein: recombinant; tags: N-terminal GST; dsDNA, one strand shown
# T2 sequence: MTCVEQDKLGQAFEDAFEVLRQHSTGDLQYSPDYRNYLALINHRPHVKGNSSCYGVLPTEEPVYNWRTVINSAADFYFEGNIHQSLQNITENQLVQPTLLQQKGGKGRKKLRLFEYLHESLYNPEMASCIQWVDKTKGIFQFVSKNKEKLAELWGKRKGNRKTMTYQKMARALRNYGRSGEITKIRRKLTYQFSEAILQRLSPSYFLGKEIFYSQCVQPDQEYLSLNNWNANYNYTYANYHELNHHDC
# Procedure, shortened: as §1
# ELF4 = ELF4 (Homo sapiens, UniProt Q99607 1-663); details: protein: recombinant; tags: N-terminal GST; dsDNA, one strand shown
# Procedure, shortened: as §1
# ELK4 = molecular target: T3, ELK4 (Homo sapiens, UniProt P28324-2 1-405); details: protein: recombinant; tags: N-terminal GST; dsDNA, one strand shown
# T3 sequence: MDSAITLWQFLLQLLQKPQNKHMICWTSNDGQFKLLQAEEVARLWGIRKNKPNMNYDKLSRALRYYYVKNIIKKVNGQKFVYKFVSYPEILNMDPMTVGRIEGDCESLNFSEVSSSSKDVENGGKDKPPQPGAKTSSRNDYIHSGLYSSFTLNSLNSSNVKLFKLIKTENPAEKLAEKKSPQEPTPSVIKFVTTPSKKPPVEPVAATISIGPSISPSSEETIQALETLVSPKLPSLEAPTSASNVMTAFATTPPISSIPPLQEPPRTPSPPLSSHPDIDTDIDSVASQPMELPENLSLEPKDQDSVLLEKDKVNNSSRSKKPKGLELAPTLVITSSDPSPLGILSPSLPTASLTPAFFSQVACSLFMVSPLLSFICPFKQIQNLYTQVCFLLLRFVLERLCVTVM
# Procedure, shortened: as §1
# ETV2 = molecular target: T4, ETV2 (Homo sapiens, UniProt O00321 1-342); details: protein: recombinant; tags: N-terminal GST; dsDNA, one strand shown
# T4 sequence: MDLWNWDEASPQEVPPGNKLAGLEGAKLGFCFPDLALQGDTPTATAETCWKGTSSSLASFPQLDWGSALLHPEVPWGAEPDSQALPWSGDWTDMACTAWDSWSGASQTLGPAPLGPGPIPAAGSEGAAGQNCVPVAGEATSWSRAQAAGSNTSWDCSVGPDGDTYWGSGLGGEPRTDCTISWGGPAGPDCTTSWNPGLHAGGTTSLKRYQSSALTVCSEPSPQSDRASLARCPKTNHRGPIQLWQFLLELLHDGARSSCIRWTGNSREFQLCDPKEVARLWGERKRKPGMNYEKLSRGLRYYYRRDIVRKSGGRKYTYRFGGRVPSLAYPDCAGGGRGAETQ
# Procedure, shortened: as §1
# ELF3 = molecular target: T5, ELF3 (Homo sapiens, UniProt P78545 1-371); details: protein: recombinant; tags: N-terminal GST; dsDNA, one strand shown
# T5 sequence: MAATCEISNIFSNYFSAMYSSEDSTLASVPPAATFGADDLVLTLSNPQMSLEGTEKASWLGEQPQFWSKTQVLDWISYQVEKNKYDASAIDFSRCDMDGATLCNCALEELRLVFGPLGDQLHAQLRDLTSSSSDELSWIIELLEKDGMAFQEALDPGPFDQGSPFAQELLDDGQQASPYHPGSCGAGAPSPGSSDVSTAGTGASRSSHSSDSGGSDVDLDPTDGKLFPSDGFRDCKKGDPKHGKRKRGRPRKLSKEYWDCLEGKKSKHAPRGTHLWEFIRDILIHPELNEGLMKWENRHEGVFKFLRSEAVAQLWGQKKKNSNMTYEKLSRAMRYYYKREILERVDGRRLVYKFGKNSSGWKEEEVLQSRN
# Procedure, shortened: as §1
# CRX = CRX (Homo sapiens, UniProt O43186 1-299); details: protein: recombinant; tags: N-terminal GST; dsDNA, one strand shown
# Procedure, shortened: as §1
# ETV1 = ETV1 (Homo sapiens, UniProt P50549 1-477); details: protein: recombinant; tags: N-terminal GST; dsDNA, one strand shown
# Procedure, shortened: as §1
# ERF = molecular target: T6, ERF (Homo sapiens, UniProt P50548 1-548); details: protein: recombinant; tags: N-terminal GST; dsDNA, one strand shown
# T6 sequence: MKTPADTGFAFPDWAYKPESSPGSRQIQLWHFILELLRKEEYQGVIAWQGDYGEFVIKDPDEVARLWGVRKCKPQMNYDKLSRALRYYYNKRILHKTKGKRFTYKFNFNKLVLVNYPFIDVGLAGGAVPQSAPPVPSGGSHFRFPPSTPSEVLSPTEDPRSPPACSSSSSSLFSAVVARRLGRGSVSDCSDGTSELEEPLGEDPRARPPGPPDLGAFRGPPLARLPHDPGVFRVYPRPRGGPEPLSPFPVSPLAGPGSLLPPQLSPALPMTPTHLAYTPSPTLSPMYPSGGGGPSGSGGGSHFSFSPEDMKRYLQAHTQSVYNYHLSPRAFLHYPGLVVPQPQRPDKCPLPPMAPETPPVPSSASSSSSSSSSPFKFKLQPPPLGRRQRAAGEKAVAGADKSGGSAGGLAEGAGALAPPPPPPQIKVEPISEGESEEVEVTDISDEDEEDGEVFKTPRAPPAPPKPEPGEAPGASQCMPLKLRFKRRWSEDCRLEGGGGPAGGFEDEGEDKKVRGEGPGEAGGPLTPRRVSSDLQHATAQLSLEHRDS
# Procedure, shortened: as §1
# ETV3L = molecular target: T7, ETV3L (Homo sapiens, UniProt Q6ZN32 1-361); details: protein: recombinant; tags: N-terminal GST; dsDNA, one strand shown
# T7 sequence: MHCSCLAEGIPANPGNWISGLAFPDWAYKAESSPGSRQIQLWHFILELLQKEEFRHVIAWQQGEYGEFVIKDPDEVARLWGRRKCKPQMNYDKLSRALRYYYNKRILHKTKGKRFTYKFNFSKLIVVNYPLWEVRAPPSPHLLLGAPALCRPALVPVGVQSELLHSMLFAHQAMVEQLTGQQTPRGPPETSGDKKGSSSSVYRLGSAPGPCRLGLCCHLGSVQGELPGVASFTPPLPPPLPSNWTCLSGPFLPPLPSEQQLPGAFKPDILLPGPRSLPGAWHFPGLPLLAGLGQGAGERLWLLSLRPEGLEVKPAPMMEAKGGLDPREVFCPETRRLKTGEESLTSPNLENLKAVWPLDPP
# Procedure, shortened: as §1
# ETS2 = molecular target: T8, ETS2 (Homo sapiens, UniProt P15036 1-469); details: protein: recombinant; tags: N-terminal GST; dsDNA, one strand shown
# T8 sequence: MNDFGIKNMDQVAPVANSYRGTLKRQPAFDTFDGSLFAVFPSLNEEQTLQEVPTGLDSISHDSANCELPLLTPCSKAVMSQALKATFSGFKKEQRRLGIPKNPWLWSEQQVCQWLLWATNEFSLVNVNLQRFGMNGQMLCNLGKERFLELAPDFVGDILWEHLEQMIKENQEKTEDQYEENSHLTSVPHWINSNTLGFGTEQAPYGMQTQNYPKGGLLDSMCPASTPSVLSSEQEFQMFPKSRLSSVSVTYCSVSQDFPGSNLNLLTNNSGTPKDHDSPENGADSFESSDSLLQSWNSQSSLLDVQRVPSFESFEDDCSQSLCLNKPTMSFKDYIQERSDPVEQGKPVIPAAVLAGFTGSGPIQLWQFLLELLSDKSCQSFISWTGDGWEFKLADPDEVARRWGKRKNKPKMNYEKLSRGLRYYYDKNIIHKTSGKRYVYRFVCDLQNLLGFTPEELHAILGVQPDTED
# Procedure, shortened: as §1
# SPDEF = molecular target: T9, SPDEF (Homo sapiens, UniProt O95238 1-335); details: protein: recombinant; tags: N-terminal GST; dsDNA, one strand shown
# T9 sequence: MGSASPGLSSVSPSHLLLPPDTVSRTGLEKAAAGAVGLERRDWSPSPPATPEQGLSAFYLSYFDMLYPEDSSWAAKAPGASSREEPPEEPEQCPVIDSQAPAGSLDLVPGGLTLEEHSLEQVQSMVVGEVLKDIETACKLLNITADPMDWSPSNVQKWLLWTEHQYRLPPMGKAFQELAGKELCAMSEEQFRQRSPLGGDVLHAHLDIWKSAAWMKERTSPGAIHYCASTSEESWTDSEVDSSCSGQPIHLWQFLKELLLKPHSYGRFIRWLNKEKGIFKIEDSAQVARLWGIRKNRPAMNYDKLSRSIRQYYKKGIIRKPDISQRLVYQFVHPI
# Procedure, shortened: as §1
# ETV7 = molecular target: T10, ETV7 (Homo sapiens, UniProt Q9Y603 1-341); details: protein: recombinant; tags: N-terminal GST; dsDNA, one strand shown
# T10 sequence: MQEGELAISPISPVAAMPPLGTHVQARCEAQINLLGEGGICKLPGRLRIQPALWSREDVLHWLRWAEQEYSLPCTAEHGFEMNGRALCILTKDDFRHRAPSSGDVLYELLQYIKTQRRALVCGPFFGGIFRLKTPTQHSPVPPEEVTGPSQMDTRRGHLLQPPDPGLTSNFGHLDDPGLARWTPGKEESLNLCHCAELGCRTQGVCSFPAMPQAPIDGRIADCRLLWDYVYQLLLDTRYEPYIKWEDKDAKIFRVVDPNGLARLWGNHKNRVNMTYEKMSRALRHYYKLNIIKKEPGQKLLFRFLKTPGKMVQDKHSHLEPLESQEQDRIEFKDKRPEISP
# Procedure, shortened: as §1
# ELF5 = molecular target: T11, ELF5 (Homo sapiens, UniProt Q9UKW6-2 1-255); details: protein: recombinant; tags: N-terminal GST; dsDNA, one strand shown
# T11 sequence: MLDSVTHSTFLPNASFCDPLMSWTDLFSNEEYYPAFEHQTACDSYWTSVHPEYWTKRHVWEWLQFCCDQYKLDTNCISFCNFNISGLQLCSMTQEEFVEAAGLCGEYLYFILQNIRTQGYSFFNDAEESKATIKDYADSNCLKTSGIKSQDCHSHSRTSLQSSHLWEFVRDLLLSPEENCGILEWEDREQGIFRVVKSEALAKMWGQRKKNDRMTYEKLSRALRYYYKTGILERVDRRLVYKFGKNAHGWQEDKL
# Procedure, shortened: as §1
# ETV3 = molecular target: T12, ETV3 (Homo sapiens, UniProt P41162-2 1-143); details: protein: recombinant; tags: N-terminal GST; dsDNA, one strand shown
# T12 sequence: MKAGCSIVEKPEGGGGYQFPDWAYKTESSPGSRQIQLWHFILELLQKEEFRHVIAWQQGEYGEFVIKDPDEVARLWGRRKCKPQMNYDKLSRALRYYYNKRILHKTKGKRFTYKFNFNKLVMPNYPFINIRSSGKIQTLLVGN
# Procedure, shortened: as §1
# ETV6 = ETV6 (Homo sapiens, UniProt P41212 1-452); details: protein: recombinant; tags: N-terminal GST; dsDNA, one strand shown
# Procedure, shortened: as §1
# HSF1, sequence (Q00613 whole entry): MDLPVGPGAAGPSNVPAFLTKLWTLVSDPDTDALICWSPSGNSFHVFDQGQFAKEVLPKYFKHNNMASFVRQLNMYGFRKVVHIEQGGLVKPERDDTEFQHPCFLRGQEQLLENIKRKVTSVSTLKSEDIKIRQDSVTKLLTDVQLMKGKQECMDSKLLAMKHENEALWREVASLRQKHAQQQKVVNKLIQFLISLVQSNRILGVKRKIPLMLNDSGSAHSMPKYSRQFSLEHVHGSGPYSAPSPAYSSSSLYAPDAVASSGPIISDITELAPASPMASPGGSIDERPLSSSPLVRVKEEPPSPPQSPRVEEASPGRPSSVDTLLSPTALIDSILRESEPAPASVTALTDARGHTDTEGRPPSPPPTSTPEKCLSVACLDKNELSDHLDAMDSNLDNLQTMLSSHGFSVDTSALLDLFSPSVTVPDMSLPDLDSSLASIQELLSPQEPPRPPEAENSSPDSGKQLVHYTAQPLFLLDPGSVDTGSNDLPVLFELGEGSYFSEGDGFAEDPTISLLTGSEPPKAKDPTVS
# ETV1, sequence (P50549 whole entry): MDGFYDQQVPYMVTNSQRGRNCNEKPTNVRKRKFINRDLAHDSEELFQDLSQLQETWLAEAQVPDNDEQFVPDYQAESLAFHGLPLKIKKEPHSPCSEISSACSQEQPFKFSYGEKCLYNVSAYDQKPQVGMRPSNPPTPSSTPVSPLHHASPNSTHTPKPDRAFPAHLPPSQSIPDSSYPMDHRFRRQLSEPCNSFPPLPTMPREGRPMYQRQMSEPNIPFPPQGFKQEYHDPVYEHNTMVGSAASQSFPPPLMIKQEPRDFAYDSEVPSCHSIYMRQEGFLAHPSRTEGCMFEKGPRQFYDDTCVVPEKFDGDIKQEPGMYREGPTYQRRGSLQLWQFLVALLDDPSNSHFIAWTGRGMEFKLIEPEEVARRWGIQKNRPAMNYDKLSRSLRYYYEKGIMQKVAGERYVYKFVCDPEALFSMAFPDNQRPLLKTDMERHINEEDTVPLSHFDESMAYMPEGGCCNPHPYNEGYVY
# ETV6, sequence (P41212 whole entry): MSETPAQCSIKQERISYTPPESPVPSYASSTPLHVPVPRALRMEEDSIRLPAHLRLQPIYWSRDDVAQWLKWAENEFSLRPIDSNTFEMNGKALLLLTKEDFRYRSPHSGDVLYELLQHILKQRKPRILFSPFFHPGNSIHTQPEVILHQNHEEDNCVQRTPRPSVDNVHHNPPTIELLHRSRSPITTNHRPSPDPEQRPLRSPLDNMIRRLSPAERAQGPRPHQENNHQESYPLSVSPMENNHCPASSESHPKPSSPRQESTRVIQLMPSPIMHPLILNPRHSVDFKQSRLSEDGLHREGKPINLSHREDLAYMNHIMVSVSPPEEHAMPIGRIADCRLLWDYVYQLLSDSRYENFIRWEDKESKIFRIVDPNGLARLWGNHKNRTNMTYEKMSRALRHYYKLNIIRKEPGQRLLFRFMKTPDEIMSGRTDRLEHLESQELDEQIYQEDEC
# ELF4, sequence (Q99607 whole entry): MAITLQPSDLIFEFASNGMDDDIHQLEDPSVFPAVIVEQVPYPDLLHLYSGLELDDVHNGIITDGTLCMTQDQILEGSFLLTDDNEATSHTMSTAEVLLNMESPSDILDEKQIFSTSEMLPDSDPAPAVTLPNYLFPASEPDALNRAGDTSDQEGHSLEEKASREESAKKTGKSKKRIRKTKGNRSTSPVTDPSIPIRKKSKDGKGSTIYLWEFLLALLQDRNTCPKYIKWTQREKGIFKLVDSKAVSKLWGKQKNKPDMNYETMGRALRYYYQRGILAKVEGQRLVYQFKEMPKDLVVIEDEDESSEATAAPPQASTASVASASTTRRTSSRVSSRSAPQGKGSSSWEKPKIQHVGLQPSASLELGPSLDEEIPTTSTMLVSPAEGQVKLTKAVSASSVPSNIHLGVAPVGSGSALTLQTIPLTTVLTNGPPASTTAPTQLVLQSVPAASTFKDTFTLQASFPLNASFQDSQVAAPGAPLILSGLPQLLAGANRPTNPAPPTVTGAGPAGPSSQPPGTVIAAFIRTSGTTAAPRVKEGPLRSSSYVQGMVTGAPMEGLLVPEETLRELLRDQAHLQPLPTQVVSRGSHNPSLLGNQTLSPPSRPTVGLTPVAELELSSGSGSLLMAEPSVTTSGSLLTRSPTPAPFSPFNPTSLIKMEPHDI
# ETV5, sequence (P41161 whole entry): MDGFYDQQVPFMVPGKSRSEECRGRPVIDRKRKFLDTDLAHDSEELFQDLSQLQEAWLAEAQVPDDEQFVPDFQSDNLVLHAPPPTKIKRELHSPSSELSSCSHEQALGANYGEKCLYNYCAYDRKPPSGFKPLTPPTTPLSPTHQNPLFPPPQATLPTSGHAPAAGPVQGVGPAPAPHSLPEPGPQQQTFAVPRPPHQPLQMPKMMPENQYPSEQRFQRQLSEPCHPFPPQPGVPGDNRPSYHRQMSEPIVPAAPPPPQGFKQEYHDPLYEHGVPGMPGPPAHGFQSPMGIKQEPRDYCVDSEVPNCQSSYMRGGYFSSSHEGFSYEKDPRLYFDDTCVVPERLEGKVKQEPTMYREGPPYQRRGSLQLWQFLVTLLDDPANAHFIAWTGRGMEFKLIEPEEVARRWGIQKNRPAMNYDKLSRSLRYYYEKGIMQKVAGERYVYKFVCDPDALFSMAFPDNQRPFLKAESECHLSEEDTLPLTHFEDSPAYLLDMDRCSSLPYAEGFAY
# CRX, sequence (O43186 whole entry): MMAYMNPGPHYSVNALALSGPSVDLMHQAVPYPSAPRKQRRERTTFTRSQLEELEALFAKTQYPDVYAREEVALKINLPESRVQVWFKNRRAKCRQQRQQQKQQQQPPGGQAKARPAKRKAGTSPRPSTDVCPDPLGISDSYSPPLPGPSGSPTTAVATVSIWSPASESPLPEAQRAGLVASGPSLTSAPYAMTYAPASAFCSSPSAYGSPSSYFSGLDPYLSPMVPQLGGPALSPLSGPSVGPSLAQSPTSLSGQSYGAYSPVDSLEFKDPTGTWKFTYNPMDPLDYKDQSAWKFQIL
sequence,measurement,setting,value
TTCTTG,binding signal,FEV,"1.29 fold enrichment (6-mer frequency, TF over GST control)"
same,binding signal,ETV5,"1.41 fold enrichment (6-mer frequency, TF over GST control)"
same,binding signal,HSF1,"1.98 fold enrichment (6-mer frequency, TF over GST control)"
same,binding signal,SPIC,"1.31 fold enrichment (6-mer frequency, TF over GST control)"
same,binding signal,ELF4,"1.43 fold enrichment (6-mer frequency, TF over GST control)"
same,binding signal,ELK4,"1.34 fold enrichment (6-mer frequency, TF over GST control)"
same,binding signal,ETV2,"1.18 fold enrichment (6-mer frequency, TF over GST control)"
same,binding signal,ELF3,"1.46 fold enrichment (6-mer frequency, TF over GST control)"
same,binding signal,CRX,"1.55 fold enrichment (6-mer frequency, TF over GST control)"
same,binding signal,ETV1,"1.47 fold enrichment (6-mer frequency, TF over GST control)"
same,binding signal,ERF,"1.56 fold enrichment (6-mer frequency, TF over GST control)"
same,binding signal,ETV3L,"1.56 fold enrichment (6-mer frequency, TF over GST control)"
same,binding signal,ETS2,"1.39 fold enrichment (6-mer frequency, TF over GST control)"
same,binding signal,SPDEF,"1.28 fold enrichment (6-mer frequency, TF over GST control)"
same,binding signal,ETV7,"1.48 fold enrichment (6-mer frequency, TF over GST control)"
same,binding signal,ELF5,"1.39 fold enrichment (6-mer frequency, TF over GST control)"
same,binding signal,ETV3,"1.47 fold enrichment (6-mer frequency, TF over GST control)"
same,binding signal,ETV6,"1.38 fold enrichment (6-mer frequency, TF over GST control)"
